Our source for the outcome, Potency and max activation values is PubChem BioAssay (Tox21).

The nature of assay [1]: qHTS assay to identify small molecule agonists of the TGF-beta/Smad signaling pathway (AID 1346859; active means well fitted activation curve with a large enough effect in the signal ratio in the repeat runs, not every such curve was filed as active; the % refers to the signal ratio; further: series mostly up to about 77 µM). In short, it runs like this: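 Read-out: fluorescence at 460 and 530 nm (405 nm excitation) after a 2 hr room-temperature incubation with beta-lactamase FRET substrate. SBE-bla HEK 293T cells had been treated with test compounds for 5 hr at 37 C.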
The nature of assay [2]: Human pregnane X receptor (PXR) small molecule agonists, qHTS cell viability counter screen (AID 1346977). Further: nearly all actives have a fitted effect of over 50% in size. Summed up: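 Fluorescence read-out (CellTiter-Fluor) of viability in PXR-Luc HepG2 cells, multiplexed with the luciferase agonist read. Compounds in DMSO added after 5hr plating; 24hr total exposure at 37C, 5% CO2.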
(In general: Quantitative high-throughput screening tests each substance at several concentrations.)

Assay [3] can be described thus: Caspase-3/7 induction in HepG2 cells by small molecules, qHTS assay (AID 1346978). Further: nearly all actives have a fitted effect of over 15% in size. Summed up:
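Wild-type HepG2 cells (2,000/well) were settled 5 h at 37 C, 5% CO2, then exposed to compounds in DMSO for 17 h. Caspase-3/7 activity was read by luminescence 30 min after adding Caspase-Glo 3/7 reagent at room temperature.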

A short description of assay [4]: Caspase-3/7 induction in CHO-K1 cells by small molecules, qHTS cell viability counter screen (AID 1346979). Further: nearly all actives have a fitted effect of over 35% in size. Summed up:
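CHO-K1 wt, 1,500 cells/well; 5hr pre-incubation 37C/5% CO2; compound pin transfer (DMSO); 16hr exposure; CellTiter-Fluor added, 1hr, fluorescence read.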

Assay [5] in a line: Caspase-3/7 induction in CHO-K1 cells by small molecules, qHTS assay (AID 1346980). Further: nearly all actives have a fitted effect of over 15% in size. In short, it runs like this: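 Wild-type cells were seeded at 1,500 per well and settled 5 hr at 37 C, 5% CO2, then exposed to DMSO-dissolved compounds for 17 hr. Caspase-Glo 3/7 reagent was added, and luminescence was read after 30min at room temperature.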
Assay [6] concerns the target Nuclear receptor subfamily 1 group I member 2 (Homo sapiens) (UniProt O75469). Kind of assay: Human pregnane X receptor (PXR) small molecule agonists, qHTS assay (AID 1346982). Further: nearly all actives have a fitted effect of over 35% in size. Summed up:
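HepG2 PXR-Luc reporter line, 5% charcoal-stripped FBS; 5 hr pre-incubation, compound (DMSO) 24 hr at 37 C/5% CO2; ONE-Glo 30 min RT; luminescence read-out.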

Assay [7] has as its target Cytochrome P450 2D6 (Homo sapiens) (UniProt P10635). Kind of assay: Cytochrome P450 Family 2 Subfamily D Member 6 (CYP2D6) small molecule antagonists: luciferase reporter qHTS assay (AID 1671196). Further: nearly all actives have a fitted effect of over 50% in size. Further: potency means the concentration at half of the fitted maximal effect. In short, it runs like this:
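Luminogenic proluciferin substrate, CYP2D6 enzyme; 10 min RT preincubation with compound, NADPH regeneration system added, 1 h RT. Stop/detection reagent, 20 min RT, luminescence read (RLU). Signal proportional to CYP activity.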

Assay [8] addresses Cytochrome P450 2C19 (Homo sapiens) (UniProt P33261). Description: Cytochrome P450 Family 2 Subfamily C Member 19 (CYP2C19) small molecule antagonists: luciferase reporter qHTS assay (AID 1671197). Further: nearly all actives have a fitted effect of over 65% in size. Further: potency means the concentration at half of the fitted maximal effect. In short, it runs like this:
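Compounds were tested on CYP2C19 activity via proluciferin conversion to luciferin. The 37C, 1 h reaction followed NADPH addition; detection reagent stopped it.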

The target of assay [9] is Cytochrome P450 2C9 (Homo sapiens) (UniProt P11712). Kind of assay: Cytochrome P450 Family 2 Subfamily C Member 9 (CYP2C9) small molecule antagonists: luciferase reporter qHTS assay (AID 1671198). Further: nearly all actives have a fitted effect of over 50% in size. Further: potency means the concentration at half of the fitted maximal effect. Summed up:
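CYP2C9 activity was measured with a P450-Glo proluciferin substrate. Enzyme–substrate mix was held with compound for 10 min at room temperature, then NADPH regeneration solution was added for 1 h at 37C. Luciferin product was read as luminescence.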
For orientation: A reporter such as luciferase makes a cellular process visible.

Assay [10] has as its target Cytochrome P450 1A2 (Homo sapiens) (UniProt P05177). Kind of assay: Cytochrome P450 Family 1 Subfamily A Member 2 (CYP1A2) small molecule antagonists: luciferase reporter qHTS assay (AID 1671199). Further: nearly all actives have a fitted effect of over 50% in size. Further: potency means the concentration at half of the fitted maximal effect. In short, it runs like this:
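Luminescence readout (relative luminescence units) after luciferin detection reagent, 20 min RT. Preceded by 1 h room-temperature CYP1A2 reaction with NADPH regeneration solution following 10 min compound preincubation with enzyme and proluciferin substrate. Furafylline positive control.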

Assay [11] has as its target Voltage-gated inwardly rectifying potassium channel KCNH2 (Homo sapiens) (UniProt Q12809). Kind of assay: Human Ether-a-go-go-Related Gene (hERG) channel small molecule antagonists: fluorescence cell-based qHTS assay (AID 1671200). In short, it runs like this:
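Read-out: thallium influx as a surrogate for potassium, tracked as fluorescence (480 nm ex/540 nm em) every second for 2 min after Stimulus Buffer addition in dye-loaded hERG-U2OS cells.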
On the technique in general: The hERG channel carries a current that helps repolarise heart muscle cells.

The target of assay [12] is Cytochrome P450 3A4 (Homo sapiens) (UniProt P08684). Description: Cytochrome P450 Family 3 Subfamily A Member 4 (CYP3A4) small molecule antagonists: luciferase reporter qHTS assay (AID 1671201). Further: nearly all actives have a fitted effect of over 50% in size. Further: potency means the concentration at half of the fitted maximal effect. In short, it runs like this: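 Luminescent readout (RLU) proportional to CYP3A4 activity, from luciferin generated off a proluciferin substrate. Enzyme–substrate mix plus compound 10 min at room temp, NADPH regeneration 1 h, detection reagent 20 min.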
Chain of Cytochrome P450 3A4 (Homo sapiens) (P08684 whole entry, looked up): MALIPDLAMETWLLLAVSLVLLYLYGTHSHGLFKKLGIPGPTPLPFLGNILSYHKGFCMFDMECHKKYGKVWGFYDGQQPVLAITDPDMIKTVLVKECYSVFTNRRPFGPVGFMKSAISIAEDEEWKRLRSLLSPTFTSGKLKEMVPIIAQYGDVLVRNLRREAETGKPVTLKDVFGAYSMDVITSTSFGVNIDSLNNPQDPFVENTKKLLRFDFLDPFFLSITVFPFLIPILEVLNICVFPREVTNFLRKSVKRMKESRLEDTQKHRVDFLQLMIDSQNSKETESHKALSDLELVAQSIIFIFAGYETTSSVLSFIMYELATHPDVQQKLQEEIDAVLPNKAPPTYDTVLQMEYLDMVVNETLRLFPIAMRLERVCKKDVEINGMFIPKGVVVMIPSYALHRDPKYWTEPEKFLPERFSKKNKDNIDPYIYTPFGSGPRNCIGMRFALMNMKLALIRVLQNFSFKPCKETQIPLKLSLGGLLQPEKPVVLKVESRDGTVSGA

Assay [13] is described as follows: Caspase-3/7 induction in HepG2 cells by small molecules, qHTS cell viability counter screen (AID 1346981). Further: series mostly up to about 92 µM; nearly all actives have a fitted effect of over 30% in size. Summed up: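 Fluorescence read-out of live-cell protease activity (CellTiter-Fluor) after 1 hr with reagent. This was measured in the same wells as the caspase-3/7 luminescence, on HepG2 cells exposed to DMSO-dissolved compounds for 16 hr at 37 C.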
For assay [14], the target named is Thyrotropin-releasing hormone receptor (Homo sapiens) (UniProt P34981). Description: qHTS assay to identify small molecule antagonists of the thyrotropin-releasing hormone receptor (TRHR) signaling pathway (AID 1346877; active means well fitted inhibition curve with a large enough effect in the repeat runs, not every such curve was filed as active; further: series mostly up to about 51 µM). Summed up: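 HEK293/TRHR cells, 18 h, 37 °C; Ca2+ dye 2 h; cpd 5 min RT; TRH 1 nM final; fluorescence read 3 min, 1 s intervals; 15 concs, triplicate.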
Chain of Thyrotropin-releasing hormone receptor (Homo sapiens) (P34981 whole entry, looked up): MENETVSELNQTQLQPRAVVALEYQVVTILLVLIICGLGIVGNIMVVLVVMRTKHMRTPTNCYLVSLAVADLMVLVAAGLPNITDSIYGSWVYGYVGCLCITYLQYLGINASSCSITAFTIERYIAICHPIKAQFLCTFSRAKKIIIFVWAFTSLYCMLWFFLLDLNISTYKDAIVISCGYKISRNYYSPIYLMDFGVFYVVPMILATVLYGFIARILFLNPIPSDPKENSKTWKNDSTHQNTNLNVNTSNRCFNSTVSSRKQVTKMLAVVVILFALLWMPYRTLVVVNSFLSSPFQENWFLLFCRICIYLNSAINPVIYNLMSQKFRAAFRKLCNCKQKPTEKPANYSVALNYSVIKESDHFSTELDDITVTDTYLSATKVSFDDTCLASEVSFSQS

For assay [15] the target is unchanged. Description: qHTS assay to identify small molecule agonists of the thyrotropin-releasing hormone receptor (TRHR) signaling pathway (AID 1346891; calls by dose curve;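 further: HEK293 cells expressing TRHR with calcium dye readout; series mostly up to about 58 µM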). In short, it runs like this:
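HEK293/TRHR cells, 1500 per well, 18 h 37 °C; Ca dye 2 h 37 °C; pin-tool compound addition (agonist mode); kinetic fluorescence 3 min, 1 s reads; 15 concentrations, triplicate.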

The target of assay [16] is Nuclear receptor subfamily 1 group I member 2 (Rattus norvegicus) (UniProt Q9R1A7). Description: Rat pregnane X receptor (rPXR) activation by small molecules, qHTS assay (AID 1346983). Further: nearly all actives have a fitted effect of over 20% in size. The conditions noted are these: rPXR luciferase reporter cells, One-Glo luminescence, 24 h; max activation: active compounds read high. In short, it runs like this:
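Cell-based rPXR luciferase reporter assay, 2,000 cells per well, rested 5hr at 37 C before compound addition in DMSO, then 24 hr at 37 C. One-Glo reagent was added and luminescence read after 30 min at room temperature.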

The target in assay [17] is Nuclear receptor subfamily 1 group I member 2 (Homo sapiens) (UniProt O75469). Kind of assay: CYP3A4 induction through human pregnane X receptor (PXR) by small molecules, qHTS assay (AID 1346984). Further: nearly all actives have a fitted effect of over 40% in size. In short, it runs like this: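 HepG2-derived DPX-2 line carrying PXR plus a CYP3A4-promoter luciferase reporter; cells plated 5 hr, compound-exposed 24 hr at 37C. CYP3A4 activity probed with 3uM (final) Luciferin-IPA for 3hr, then luciferase read after One-Glo.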
Chain of Nuclear receptor subfamily 1 group I member 2 (Homo sapiens) (O75469 whole entry, looked up): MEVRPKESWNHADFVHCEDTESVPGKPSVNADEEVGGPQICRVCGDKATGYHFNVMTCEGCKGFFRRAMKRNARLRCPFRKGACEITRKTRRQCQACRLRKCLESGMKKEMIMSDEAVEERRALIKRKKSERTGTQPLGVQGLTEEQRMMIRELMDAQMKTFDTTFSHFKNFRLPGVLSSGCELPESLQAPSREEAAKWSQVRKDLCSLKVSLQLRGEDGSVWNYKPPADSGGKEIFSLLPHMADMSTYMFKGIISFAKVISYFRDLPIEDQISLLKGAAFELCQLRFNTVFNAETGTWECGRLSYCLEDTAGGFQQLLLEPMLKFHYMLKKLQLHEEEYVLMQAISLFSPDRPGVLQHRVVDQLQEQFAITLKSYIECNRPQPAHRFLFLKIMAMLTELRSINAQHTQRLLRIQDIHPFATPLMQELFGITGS

For assay [18] the target is unchanged. Kind of assay: Human pregnane X receptor (PXR) activation by small molecules, qHTS assay (AID 1346985). Further: nearly all actives have a fitted effect of over 40% in size. Summed up: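 DPX-2 cells (HepG2 co-transfected with a PXR response element and a CYP3A4-promoter luciferase construct) were seeded at 2,000 per well, rested 5 hr at 37C, then exposed to DMSO-dissolved compounds for 24 hr. Activation was read as luciferase luminescence.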

A number with no mark means an inactive call. Results filed as inconclusive are left out. The source made the active and inactive calls. Unless noted, the call rests on the fitted dose curve; in most records, active means well fitted curve in the direction sought with a large enough effect in the repeat runs; inconclusive means weak or mixed curves; inactive means no such curve, though single readings can be large; an effect the other way counts as inactive or inconclusive.
On the % scale 0 is the no-effect control and ±100 the full control effect.

Chain of Voltage-gated inwardly rectifying potassium channel KCNH2 (Homo sapiens) (Q12809 whole entry, looked up): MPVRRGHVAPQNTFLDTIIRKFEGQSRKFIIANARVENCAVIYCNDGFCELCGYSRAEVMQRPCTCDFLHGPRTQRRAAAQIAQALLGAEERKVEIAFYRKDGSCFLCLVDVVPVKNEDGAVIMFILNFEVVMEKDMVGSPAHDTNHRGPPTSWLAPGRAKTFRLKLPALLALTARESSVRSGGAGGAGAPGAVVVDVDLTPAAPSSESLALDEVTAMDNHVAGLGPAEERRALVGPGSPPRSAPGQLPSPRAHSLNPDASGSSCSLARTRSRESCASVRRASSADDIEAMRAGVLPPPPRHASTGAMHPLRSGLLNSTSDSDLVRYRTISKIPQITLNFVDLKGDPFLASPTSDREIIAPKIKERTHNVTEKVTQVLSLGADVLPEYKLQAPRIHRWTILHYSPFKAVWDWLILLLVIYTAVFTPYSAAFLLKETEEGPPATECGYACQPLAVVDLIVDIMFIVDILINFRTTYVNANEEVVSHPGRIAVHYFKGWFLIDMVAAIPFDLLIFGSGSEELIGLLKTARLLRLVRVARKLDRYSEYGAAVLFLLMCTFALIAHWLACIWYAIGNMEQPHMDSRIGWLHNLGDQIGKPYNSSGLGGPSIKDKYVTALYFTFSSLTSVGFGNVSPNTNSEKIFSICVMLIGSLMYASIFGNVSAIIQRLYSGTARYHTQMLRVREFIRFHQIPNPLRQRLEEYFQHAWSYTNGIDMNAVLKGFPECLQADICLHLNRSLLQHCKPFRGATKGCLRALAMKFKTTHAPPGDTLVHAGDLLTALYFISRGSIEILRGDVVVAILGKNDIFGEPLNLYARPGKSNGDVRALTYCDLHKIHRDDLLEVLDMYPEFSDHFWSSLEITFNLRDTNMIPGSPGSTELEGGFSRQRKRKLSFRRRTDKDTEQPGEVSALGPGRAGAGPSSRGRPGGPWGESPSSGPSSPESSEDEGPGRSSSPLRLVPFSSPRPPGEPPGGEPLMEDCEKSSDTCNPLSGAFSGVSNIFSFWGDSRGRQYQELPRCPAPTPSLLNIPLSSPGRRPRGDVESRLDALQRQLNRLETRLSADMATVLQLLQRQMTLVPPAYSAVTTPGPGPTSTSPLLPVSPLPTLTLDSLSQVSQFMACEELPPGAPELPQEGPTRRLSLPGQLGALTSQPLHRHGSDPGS
Chain of Cytochrome P450 2C19 (Homo sapiens) (P33261 whole entry, looked up): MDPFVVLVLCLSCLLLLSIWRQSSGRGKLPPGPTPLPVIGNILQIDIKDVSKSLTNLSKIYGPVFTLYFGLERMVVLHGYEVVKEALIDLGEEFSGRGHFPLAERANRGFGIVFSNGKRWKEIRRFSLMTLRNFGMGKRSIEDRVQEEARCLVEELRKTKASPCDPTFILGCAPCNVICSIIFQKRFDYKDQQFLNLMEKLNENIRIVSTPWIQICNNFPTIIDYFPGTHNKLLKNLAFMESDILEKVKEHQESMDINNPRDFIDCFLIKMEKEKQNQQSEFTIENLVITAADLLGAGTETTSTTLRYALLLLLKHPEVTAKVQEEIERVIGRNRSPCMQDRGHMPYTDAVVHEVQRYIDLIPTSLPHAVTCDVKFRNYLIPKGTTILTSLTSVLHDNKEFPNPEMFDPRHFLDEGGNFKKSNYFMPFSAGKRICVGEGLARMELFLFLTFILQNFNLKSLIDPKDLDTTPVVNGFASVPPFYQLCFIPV
Chain of Cytochrome P450 2C9 (Homo sapiens) (P11712 whole entry, looked up): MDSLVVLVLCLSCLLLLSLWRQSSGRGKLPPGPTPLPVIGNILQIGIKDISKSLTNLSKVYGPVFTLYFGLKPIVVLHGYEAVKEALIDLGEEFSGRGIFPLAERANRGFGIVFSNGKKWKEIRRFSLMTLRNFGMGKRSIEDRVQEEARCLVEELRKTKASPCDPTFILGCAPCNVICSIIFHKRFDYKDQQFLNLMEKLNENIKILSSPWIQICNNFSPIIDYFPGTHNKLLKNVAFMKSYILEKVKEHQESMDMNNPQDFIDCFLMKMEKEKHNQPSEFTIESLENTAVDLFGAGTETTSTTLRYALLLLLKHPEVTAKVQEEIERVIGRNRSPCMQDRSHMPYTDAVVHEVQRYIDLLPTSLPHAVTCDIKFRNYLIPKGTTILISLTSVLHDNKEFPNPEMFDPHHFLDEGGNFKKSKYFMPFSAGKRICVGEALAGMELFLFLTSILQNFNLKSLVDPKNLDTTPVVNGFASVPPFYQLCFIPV
Chain of Cytochrome P450 1A2 (Homo sapiens) (P05177 whole entry, looked up): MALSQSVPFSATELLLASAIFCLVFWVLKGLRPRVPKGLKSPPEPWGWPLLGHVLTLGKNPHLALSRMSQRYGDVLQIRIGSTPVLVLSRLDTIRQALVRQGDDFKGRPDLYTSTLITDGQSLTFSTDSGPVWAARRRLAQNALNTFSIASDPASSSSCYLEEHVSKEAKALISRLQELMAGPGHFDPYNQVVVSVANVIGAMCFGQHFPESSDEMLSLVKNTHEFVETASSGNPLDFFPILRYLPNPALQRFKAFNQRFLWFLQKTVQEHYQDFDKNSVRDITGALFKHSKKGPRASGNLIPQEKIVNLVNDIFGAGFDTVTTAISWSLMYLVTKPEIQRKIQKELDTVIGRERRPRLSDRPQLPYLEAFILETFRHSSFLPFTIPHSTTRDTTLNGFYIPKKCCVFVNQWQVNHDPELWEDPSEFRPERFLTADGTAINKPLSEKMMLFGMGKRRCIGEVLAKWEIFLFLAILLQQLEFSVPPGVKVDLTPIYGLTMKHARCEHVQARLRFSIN
Chain of Cytochrome P450 2D6 (Homo sapiens) (P10635 whole entry, looked up): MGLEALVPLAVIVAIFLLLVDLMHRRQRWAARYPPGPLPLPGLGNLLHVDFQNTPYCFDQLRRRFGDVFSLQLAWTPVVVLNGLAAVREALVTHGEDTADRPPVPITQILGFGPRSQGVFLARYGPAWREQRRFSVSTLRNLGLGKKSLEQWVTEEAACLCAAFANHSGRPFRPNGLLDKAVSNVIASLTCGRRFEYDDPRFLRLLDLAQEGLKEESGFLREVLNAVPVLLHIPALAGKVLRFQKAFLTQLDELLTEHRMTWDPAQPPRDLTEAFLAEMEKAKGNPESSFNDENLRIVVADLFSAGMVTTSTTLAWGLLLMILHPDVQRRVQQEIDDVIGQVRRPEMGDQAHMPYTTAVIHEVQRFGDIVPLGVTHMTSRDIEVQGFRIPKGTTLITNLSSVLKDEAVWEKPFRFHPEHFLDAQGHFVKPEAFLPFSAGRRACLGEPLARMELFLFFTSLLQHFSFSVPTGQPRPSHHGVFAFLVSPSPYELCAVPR
Chain of Nuclear receptor subfamily 1 group I member 2 (Rattus norvegicus) (Q9R1A7 whole entry, looked up): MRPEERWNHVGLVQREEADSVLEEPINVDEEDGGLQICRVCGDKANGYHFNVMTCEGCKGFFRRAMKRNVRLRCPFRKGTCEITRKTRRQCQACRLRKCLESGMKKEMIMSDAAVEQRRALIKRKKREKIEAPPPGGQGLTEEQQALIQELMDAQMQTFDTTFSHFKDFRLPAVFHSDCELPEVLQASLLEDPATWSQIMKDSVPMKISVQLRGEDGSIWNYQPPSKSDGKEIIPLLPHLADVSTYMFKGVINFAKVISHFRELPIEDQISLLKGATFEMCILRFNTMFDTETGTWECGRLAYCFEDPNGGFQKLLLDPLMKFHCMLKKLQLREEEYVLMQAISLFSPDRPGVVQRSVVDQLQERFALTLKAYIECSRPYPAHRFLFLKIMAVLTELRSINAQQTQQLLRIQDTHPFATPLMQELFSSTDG

In the case of `CN(C)c1ccncc1`, the call in assay [1], in assay [2], in [3] and in [5] was inactive. Besides, the Potency entry in assay [4], in assay [6], in assay [8], in assay [9], in [10] and in assay [11] was “inactive” throughout. In assay [12], the Potency entry is “inactive”. In assay [7], the Potency is 31.7 µM (active).
Take `CCOC(=O)CC`: the call in assay [1], in [2], in assay [5] and in [13] was inactive. Also, the Potency entry in assay [4], in assay [6], in assay [7], in assay [8], in assay [9] and in [10] was “inactive” throughout. The Potency result in assay [11] is “inactive”.
As for `CCCCN1C(=O)c2ccccc2C1=O`, the compound was classed as inactive in [14], in assay [2], in assay [3], in assay [5] and in assay [13]. In addition, the Potency result in assay [15], in assay [4], in assay [6], in assay [7], in assay [11] and in [12] was “inactive” each time. In addition, the Potency in [8] was 20.7 µM (active); in assay [10] it was 2.61 µM (active).
Consider `CC/C=C/CCCCCCCCCCOC(C)=O`, for which the result in assay [1], in [2] and in assay [13] was inactive. The Potency entry in assay [4], in [7], in [8], in assay [9] and in assay [12] was “inactive” in each case.
For the compound `CCCCC(CC)COC(=O)CC#N` (configuration not stated), the result in assay [1], in assay [2], in [3] and in assay [13] was inactive. For the same compound, the Potency result in assay [4] and in [11] was “inactive” throughout. Moreover, the Potency in assay [8] is 39.9 µM (active); in assay [9] it was 31.7 µM (active); in assay [10], 35.6 µM (active); in assay [12], 39.9 µM (active).
In the case of `CC(C)(C)OC=O`, the result in [1], in [2] and in assay [13] was inactive. Also, the Potency result in assay [4], in assay [6], in assay [8], in assay [9], in assay [11] and in [12] was “inactive” each time.
For the compound `Cc1cc2c(cc1CC(=O)c1sccc1S(=O)(=O)Nc1onc(C)c1Cl)OCO2`, the result in assay [1], in assay [2], in assay [3], in assay [5] and in assay [13] was inactive. For the same compound, the Potency entry in assay [4] and in assay [11] was “inactive” in each case. The Potency in assay [8] was 8.71 µM (active); in assay [9] it was 8.71 µM (active); in assay [10], 3.23 µM (active).
For the compound `CCCCN(CCCC)CCCCCCN(CCCC)CCCC`, the outcome in [14], in assay [2], in [3], in assay [5] and in assay [13] was inactive. Moreover, the Potency result in assay [15], in assay [4], in assay [6], in assay [8], in [10] and in assay [12] was “inactive” each time. Also, in assay [7], the Potency was 5.03 µM (active).
`CCN(CC)CC`: the outcome in assay [14], in assay [2], in assay [3], in [5] and in assay [13] was inactive. Also, the Potency result in assay [15], in [4], in [6], in assay [10], in assay [11] and in [12] was “inactive” each time. The Potency in assay [7] was 23.6 µM (active); in assay [8] it was 59.4 µM (active).
As to `C[C@H]1COc2c(C3(N)CC3)c(F)cc3c(=O)c(C(=O)O)cn1c23`, the outcome in assay [1], in assay [2], in assay [5], in assay [17] and in assay [18] was inactive. The Potency result in assay [4], in assay [6], in assay [7], in assay [8], in assay [10] and in assay [11] was “inactive” each time. The Potency result in assay [12] is “inactive”. Further, the max activation in assay [16] was -2.87%.
In the case of `CC(C)C(C)C`, the result in [1], in assay [2], in assay [3] and in assay [13] was inactive. The Potency entry in assay [4], in [7], in assay [8], in assay [9], in assay [10] and in assay [11] was “inactive” in each case. For the same compound, in assay [12], the Potency result is “inactive”.
